{"source": "PubChem BioAssay AID932", "about": "(The Scripps Research Institute Molecular Screening Center, 2007)", "note": "In all, about 200,000 compounds went through this assay and about 5,100 (2.5%) were called active. The sample holds actives, similar compounds and a random draw of the others, so the mix is not that of the screen. A number with no mark means an inactive call.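 The calls were made as follows: active = activation above the screen-wide mean activation plus 3 SD (cut at about 130% in these data); inactive = the rest.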", "data": [{"test": "STAT1 signaling activators, primary screen, cell-based, HTS, luciferase reporter (AID 932);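 also: raw ratio to IFN-gamma control signal so 100% means no change and 0% no light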", "settings": "NIH 3T3 STAT1-luciferase reporter, IFN-gamma, luminescence; at 5.5 µM; hits give high values; 100% = IFN-gamma alone, no compound", "values": [{"compound": "CCOC(=O)C1CN(C)CCC1=O", "note": "(stereo not given)", "activation (% of control)": "96.3%"}, {"compound": "O=C(Nc1cccc(OC(=O)N2CCCCC2)c1)N1CCOCC1", "activation (% of control)": "101%"}, {"compound": "CC(C)(C)c1ccc(OC(=O)N2CCCCC2)cc1", "activation (% of control)": "146% (active)"}, {"compound": "Cc1ccccc1N1C(=O)NC(=O)/C(=C\\c2cc(C)n(C)c2C)C1=O", "activation (% of control)": "92.7%"}, {"compound": "CN1CCN(C(=O)COc2ccc(C(C)(C)C)cc2Br)CC1", "activation (% of control)": "97%"}]}]}
